The values that follow come from PubChem BioAssay AID1159577 (Broad Institute, 2015).

Screen size: about 1,300 compounds; about 240 (18%) were called active. Another 8% or so got no clear call; they are omitted. These entries were drawn from the full list. Entries with a potency or affinity are not part of this list. Values without a mark were called inactive. How the calls were made is not given here.

A short description of the experiment: toxicity to human hepatoma HepG2 cells – cell-based, cherry-picked samples, cytotoxicity control, dose response (AID 1159577).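 Further: 0% = neutral control wells and -100% = positive control wells.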 The settings on record: HepG2 cytotoxicity counterscreen, plate reader; series mostly up to 19.5 µM; activity change, negative = cytotoxicity: at the top concentration. (Counterscreens check selectivity or assay interference.)
`COc1ccc(CNC(=O)C[C@H]2C=C[C@@H](NS(=O)(=O)c3cccc(OC)c3)[C@@H](CO)O2)cc1`: the “activity change, negative = cytotoxicity” value was -6.58% [at 21 µM].
To `Cc1noc(C)c1NC(=O)Nc1ccc2c(c1)C(=O)N([C@H](C)CO)C[C@@H](C)[C@@H](CN(C)S(C)(=O)=O)O2` belongs -16.8%; to `N#Cc1cccc(-c2ccc(C3[C@@H]4CN(C(=O)C5CCC5)C[C@H]3N4)cc2)c1` (some centres undefined), -12.6%; to `O=C(C1CC1)N1C[C@@H]2N[C@H](C1)C2c1ccc(-c2cccc(F)c2)cc1` (some centres undefined), -22.1%.
The value for `C[C@@H]1CN([C@@H](C)CO)C(=O)c2c(c3ccccc3n2C)-c2ccccc2CO[C@@H]1CN(C)C(=O)Nc1cccc(Cl)c1Cl` was 2.47%; that for `C[C@H]1CN([C@@H](C)CO)C(=O)CCCn2nncc2CO[C@@H]1CN(C)C(=O)Nc1ccc(N2CCCCC2)cc1` was -6.14%; that for `OC[C@H]1CC[C@@H]2O[C@H](CCc3ccc(-c4ccc(F)cc4)cc3)[C@H](n3cc(C4CC4)nn3)C[C@@H]2O1` was -20.8%.
The value for `OC[C@@H]1CC[C@@H]2O[C@H](CCc3ccc(-c4ccccc4)cc3)[C@H](n3cc(-c4ccccc4)nn3)C[C@@H]2O1` was -6.72%; that for `O=C(C[C@@H]1CC[C@@H]2[C@H](COC[C@@H](O)CN2S(=O)(=O)c2ccccc2)O1)NCc1ccc(-c2ccccc2)cc1` was -5.27%.
Take `N#Cc1cccc(-c2ccc(C3[C@@H]4CN(C(=O)C5CC5)C[C@H]3N4)cc2)c1` (some centres undefined): the “activity change, negative = cytotoxicity” value was 9.55% [at 21 µM].
To `COc1cccc(CN2C[C@@H]3N[C@H](C2)C3c2ccc(-c3ccncc3)cc2)c1` (some centres undefined) belongs -28.2%; to `COc1ccc(NC(=O)Nc2cccc3c2O[C@H](CN(C)C(=O)Nc2cccc4ccccc24)[C@H](C)CN([C@@H](C)CO)C3=O)cc1`, 9.07%; to `CC(C)NC(=O)N1[C@@H](CO)[C@@H](c2ccccc2)C12CN(Cc1ccc(F)cc1)C2`, 13%.
The value for `CO[C@@H]1CN(C)C(=O)c2cc(NC(=O)Cc3ccccc3)ccc2OC[C@H](C)N(C(=O)c2ccccc2F)C[C@@H]1C` was 7.81%; that for `CCCC(=O)N1CC2(C1)CN(Cc1ccc(Cl)cc1)[C@H](CO)c1[nH]c3cc(OC)ccc3c12` was -20.9% [at 21 µM]; that for `COc1ccc(C#Cc2cccc(-c3nc(C(=O)N[C@@H]4CCN(Cc5ccccc5)C4)cc4c3[C@@H](CCO)N(S(=O)C(C)(C)C)C4)c2)cc1OC` (some centres undefined) was -9.01%.
To `C[C@H](CO)N1C[C@H](C)[C@H](CN(C)S(=O)(=O)c2ccccc2F)OCc2ccccc2-c2c(n(C)c3ccccc23)C1=O` belongs -0.432%; to `COc1cccc(-c2ccc([C@@H]3[C@H](CO)N4CCCCN(C(=O)c5ccc(F)cc5)C[C@@H]34)cc2)c1`, -13.9%.
On to `COc1ccc2c3c([nH]c2c1)[C@@H](CO)N(Cc1ccccc1F)CC31CN(C(=O)C2CCCC2)C1`, for which the “activity change, negative = cytotoxicity” value is -29.4%.
With `COc1ccc(NC(=O)N(C)C[C@H]2OCc3ccccc3-c3c(n(C)c4ccccc34)C(=O)N([C@H](C)CO)C[C@@H]2C)c(OC)c1`, the “activity change, negative = cytotoxicity” value is 0.059% [at 21 µM].
The value for `CC(C)c1cn([C@H]2C[C@@H]3O[C@H](CO)CC[C@@H]3O[C@@H]2CCc2ccc(C#CC3(O)CCCC3)cc2)nn1` was 19.1%; that for `COCC(=O)Nc1ccc2c(c1)OC[C@@H](C)N(C(=O)NC(C)C)C[C@@H](C)[C@@H](OC)CN(C)C2=O` was 19.4%; that for `N#C[C@@H]1[C@@H](c2ccccc2-c2ccccc2F)[C@@H](CO)N1C(=O)C1CCOCC1` was 21.1%.
To `COc1ccc(-c2ccc3c(c2)[C@@H]2[C@@H](CCN2Cc2ccncc2)[C@@H](CO)N3)cc1` belongs 0.859% [at 21 µM].
The value for `CO[C@@H]1CN(C)C(=O)c2ccc(NC(=O)Nc3ccc(F)cc3)cc2OC[C@@H](C)N(C(=O)c2ccc(F)cc2)C[C@H]1C` was -20.5%; that for `CC(C)CC#Cc1ccc([C@H]2[C@@H](CO)N3C(=O)CN(C(=O)Cc4ccccc4)C[C@H]23)cc1` was 4.84%.
Consider `C[C@H](CO)N1C[C@H](C)[C@@H](CN(C)C(=O)Nc2ccc(-c3ccccc3)cc2)OCc2ccccc2-c2c(n(C)c3ccccc23)C1=O`, for which the “activity change, negative = cytotoxicity” value is 8.31%.
To `COc1ccc2c3c([nH]c2c1)[C@H](CO)N(Cc1ccccc1Cl)CC31CCN(C(C)=O)CC1` belongs -18%.
The value for `C[C@@H]1CN([C@H](C)CO)C(=O)c2cc(C#Cc3ccccc3F)cnc2O[C@H]1CN(C)C(=O)c1ccc2c(c1)OCO2` was 25.6%; that for `COc1ccc(-c2ccccc2[C@H]2[C@@H](C#N)N(C(=O)C3CCCC3)[C@H]2CO)cc1` was -5.04%.
To `CN1c2ccc(C3=CCCCC3)cc2[C@H]2[C@H](CCN2C(=O)C2CC2)[C@@H]1CO` belongs -2.49%; to `COC(=O)c1ccc(CN2CC(=O)N3[C@H](CO)[C@@H](c4ccc(-c5ccccc5F)cc4)[C@H]3C2)cc1`, 5.03%.
Take `CC(C)NC(=O)N1CCCCN2[C@H](CO)[C@@H](c3ccc(C#C[C@H](C)O)cc3)[C@@H]2C1`: the “activity change, negative = cytotoxicity” value was -6.05%.
As to `CCC(=O)N1CCC2(CC1)CN(C(=O)Nc1ccc(F)cc1)[C@@H](CO)c1c2c2ccc(OC)cc2n1C`, the “activity change, negative = cytotoxicity” value was 7.49%.
